Inconclusive results are not listed. A number with no mark means an inactive call. Activity calls are given as the source filed them. Calls follow the shape of the dose curve; as a rule, active = well fitted cell-killing curve with a large enough effect; inconclusive = small, poorly fitted or top-dose-only effect, or effect the other way; inactive = no such curve, though single readings can be large or run the other way.
Potency is read from the fitted curve at half-maximal effect.

A short description of this experiment: Cell Viability - LYMP2-005 (AID 967). The following applies: LYMP2-005 lymphoblastoid cell viability; series mostly up to 92.2 µM; activity change, negative = viability loss: at the top concentration. An excerpt: NIH Chemical Genomics Center [NCGC]
NIH Molecular Libraries Screening Centers Network [MLSCN]
National Institutes of Environmental Health Sciences [NIEHS]
National Toxicology Program [NTP]
We have developed a 1536-well cell-based assay for quantitative high throughput screening (qHTS) against a number of cell lines to determine in vitro cytotoxicity of small molecules. This particular assay uses a human lymphoblastoid cell line (LYMP2-005) purchased from Coriell Institute for Medical Research.
NCGC Assay Protocol Summary:
The CellTiter-Glo luminescent cell viability assay (Promega) is a homogeneous method to measure the number of viable cells in culture. The end point readout of this assay is based on quantitation of intracellular ATP, an indicator of metabolic activity, using the luciferase reaction. Luciferase catalyzes the oxidation of beetle Luciferin to oxyluciferin and light in the presence of ATP. The luminescent signal is proportional to amount of ATP present.
Using the CellTiter-Glo luminescent cell viability assay, the amount of cellular ATP was measured in the lymphoblastoid cell line with complete culture medium following compound treatment for 24 hours. The assay was performed in opaque white Kalypsys 1536-well plates. In the screen, tetraoctylammonium bromide was used as positive control. Library compounds were measured for their ability to cause acute toxicity in the cell line, as reflected by a decrease in intracellular ATP levels, in a concentration-dependent manner. […] AC50 values were determined from concentration-response data modeled with the standard Hill equation.
qHTS protocol for CellTiter Glo lymphoblastoid cellular assay
[Step] [Parameter] [Value] [Description]
1. Reagent; 5 uL; 2500 lymphoblastoid cells/well
2. Time; 5 hr; 37 C incubation
4. Controls; 23 nL; Tetraoctylammonium bromide 6.4pM to 92 uM
5. Time; 24 hr; 37 C incubation
6. Reagent; 5 uL; CellTiter Glo reagent
7. Time; 30 min; Room Temperature
8. Detection; Luminescence; Viewlux plate reader
Keywords: cell viability, cytotoxicity, lymphoblastoid cell line, luminescence, NTPHTS, NTPHTS_NCGC, NIEHS, DSSTox, MLSMR, MLSCN, NIH Roadmap, qHTS, NCGC
As to `O=C(O)c1ccc([N+](=O)[O-])cc1`, the “activity change, negative = viability loss” value is 13.5%. For the compound `CCOC(=O)C1OC1c1ccccc1` (stereo not given), the “activity change, negative = viability loss” value was 2.16%. Consider `O=C1OC(=O)c2ccccc21`, for which the “activity change, negative = viability loss” value was -21.8%. Take `Cc1c2ccccc2c(C)c2c1ccc1ccccc12`: the “activity change, negative = viability loss” value was -19.6%. Take `Nc1cc(C(=O)O)c(O)c(S(=O)(=O)O)c1`: the “activity change, negative = viability loss” value is 31.1%. Still for that read-out and setting: as for `CN(C)c1ccc(C(=N)c2ccc(N(C)C)cc2)cc1`, the figure is -39.1%; as for `CC(=O)OC1CC(C)OC(C)O1` (stereo not given), -8.13%. Same read-out and setting: as for `CC(C)(C)C(=O)C1C(=O)c2ccccc2C1=O`, the figure is -1.99%. With `CN(C)c1ccc(Cc2ccc(N(C)C)cc2)cc1`, the “activity change, negative = viability loss” value is -20.9%. On the same count and under the same terms, as for `C[Si](C)(C)Cl`, the figure is 2.67%; as for `O=[N+]([O-])c1ccccc1Nc1ccccc1`, 4.51%; as for `CCc1ccc(C(c2ccc(CC)cc2)C(Cl)Cl)cc1`, 3.19%. Regarding `Oc1cc(Cl)cc(Cl)c1Cl`, the “activity change, negative = viability loss” value is 21.3%.

As for `Cc1ccc2ccc3cccc4ccc1c2c34`, the “activity change, negative = viability loss” value was 22.1%.

`C=CC(=O)CC`: the “activity change, negative = viability loss” value is 10.6%. As for `OCC(CO)(CBr)CBr`, the “activity change, negative = viability loss” value is 6.69%. On the same count and under the same terms, with `OCC(CBr)(CBr)CBr` the figure was 5.83%; with `Nc1ccc(N)c(Cl)c1`, -31.2%; with `Cc1cc2nc(N)sc2cc1C`, -10.6%. Regarding `CCCCC(CC)COP(=O)(OCC(CC)CCCC)OCC(CC)CCCC` (stereo not given), the “activity change, negative = viability loss” value is 21.1%. For `Cc1ccc(O)c(N)c1`, the Potency was 50.1 µM (active). As for `Brc1ccc(-c2ccccc2)cc1`, the “activity change, negative = viability loss” value was -14.7%.

Regarding `CC(C)OCC1CO1` (stereo not given), the “activity change, negative = viability loss” value is 16%.

As for `CCCCOC(=O)COc1ccc(Cl)cc1Cl`, the “activity change, negative = viability loss” value is -30.4%. For `CC(=O)CC(=O)Nc1ccccc1`, the “activity change, negative = viability loss” value was -23.4%.

In the case of `Nc1cc([N+](=O)[O-])ccc1O`, the “activity change, negative = viability loss” value is -9%. Regarding `CCN(CC)c1ccc2c(C)cc(=O)oc2c1`, the “activity change, negative = viability loss” value is 8.52%.

As for `COc1ccc(C)cc1N`, the “activity change, negative = viability loss” value was 6.38%. The same measure, in the same setting: as for `O=C(O)c1cc(N=Nc2ccc([N+](=O)[O-])cc2)ccc1O`, the figure is 2.29%. As for `CC1=C(/C=C/C(C)=C/C=C/C(C)=C/C=O)C(C)(C)CCC1`, the Potency was 39.8 µM (active). Take `O=C=Nc1ccc(Cl)c(Cl)c1`: the “activity change, negative = viability loss” value was -21.6%. Take `Cc1cccnc1`: the “activity change, negative = viability loss” value was -3.53%. With `c1ccc2ncccc2c1`, the “activity change, negative = viability loss” value was 8.55%. As to `Cc1ccccc1OCC1CO1` (stereo not given), the “activity change, negative = viability loss” value was 16.3%.

Regarding `Cc1c(N)cccc1Cl`, the “activity change, negative = viability loss” value is -8.84%. Regarding `C[C@@H]1CC2(OC(O)[C@]3(C)O[C@H]23)O[C@H]2C[C@@]3(C)[C@@H]4CC[C@H]5C(C)(C)C(O[C@@H]6OC[C@@H](O)[C@H](O)[C@H]6O)CC[C@@]56C[C@@]46CC[C@]3(C)[C@@H]12` (stereo not given in full), the “activity change, negative = viability loss” value is -38.8%. The same measure, in the same setting: with `O=[N+]([O-])c1cccc(I)c1` the figure was 7.63%. As to `N=C1C=CC(=C(c2ccc(N)cc2)c2ccc(N)cc2)C=C1`, the Potency is 12.6 µM (active). Consider `Nc1ccc2c(c1)C(=O)c1ccccc1C2=O`, for which the “activity change, negative = viability loss” value was -19.9%.

Consider `CCCCC(CC)COCCCN` (stereo not given), for which the “activity change, negative = viability loss” value was -4.86%.

These data come from PubChem BioAssay (NCATS).
